# About 900 (1.7%) of roughly 53,000 compounds showed an effect of 50% or more. What follows is part of a selection rich in strong results, with near analogues and random picks from the rest.
# Test system: Mycobacterium tuberculosis
# Assay: Cornell - Phenotypic assay to identify agents that inhibit growth of Mycobacterium tuberculosis
# Format: functional
# Parameters: scale not given: direction of the effect not stated beside the values
# Conditions: 10 mM as filed; unlikely as a test dose
row,SMILES,Percent Effect [%]
1,CN1CC2(CCCN(CCOCc3ccccc3)C2)OC1=O (stereo not given),17.75
2,CN1CCOC(CNCc2coc(-c3cccc(Cl)c3)n2)C1 (stereo not given),12.33
3,CSc1sc2c(O)cc(=O)[nH]c2c1C(N)=O,28.59
4,CC(=O)N1CCN(C(=O)Nc2ccccc2Cl)[C@H]2CS(=O)(=O)C[C@H]21,4.723
5,COCCN1C[C@H]2CCN(C(=O)c3cc(C)on3)CC[C@H]2S1(=O)=O,-32.34
6,CCC1CCCN(S(=O)(=O)c2cnc3onc(C)c3c2)C1 (stereo not given),54.72
7,O=C(Cn1ccc2c(Cl)cccc21)Nc1nc[nH]n1,5.076
8,Cc1cccc(-c2nc(CN3CC(n4nc(C)cc4C)C3)no2)c1,18.28
9,CSc1nsc(SCC(=O)c2cc3c(cc2Cl)NC(=O)C3)n1,71.22
10,COCCNC(=O)CN1CCCC1c1c(C)nn(C)c1Cl (stereo not given),-22.86
11,O=C(Nc1cccc(OCc2cccc(F)c2)c1)C1COCCO1 (stereo not given),108
12,N[C@H]1CC[C@@H](n2cc(C(=O)NC3CCc4ccccc4C3)nn2)CC1 (stereo not given in full),43.67
13,C=Cc1cccc(CN(Cc2cnn(C)c2)C2CC2)c1,14.04
14,CC(C)OCCn1nnnc1Cc1ccc(Br)cc1,80.17
15,CC(C)c1nc(C2CCCN2CCc2ccccn2)no1 (stereo not given),-3.374
16,O=C(O)C(F)(F)F.O=C(O)C(F)(F)F.O=C(c1cccnc1)N1CCC[C@]2(C[C@H](Oc3ncccc3F)CO2)C1,-30.18
17,CC(C)N1CCC(CNCc2c[nH]nc2C(C)(C)C)C1 (stereo not given),7.799
18,NC(=O)C(NC(=O)c1ccc(NC2CC2)nc1)c1ccccc1 (stereo not given),-20.48
19,Cc1nnc(N2CC[C@H](OCC3CC3)[C@@H](Cc3ccccc3)C2)s1.O=C(O)C(F)(F)F,73.55
20,Cc1ccccc1OCCN1CCn2c(C)nnc2C1,-10.78
21,COc1ccc2c(c1)CN(c1cc(N3CCCC3CO)ncn1)CC2 (stereo not given),24.46
22,Cc1cnc2n(c1=O)C(CC(=O)NCc1ccco1)CS2 (stereo not given),22.84

row,SMILES,Percent Effect [%]
1,Cn1cccc1C(O)CNC(=O)COc1ccc(Cl)cc1Cl (stereo not given),63.83
2,Cc1cc(NC(=O)N2CCN(c3cccs3)CC2)ccc1C(N)=O,3.823
3,CCc1cnc(CN(C(C)=O)C2CCN(CCc3ccccc3)C2)o1 (stereo not given),-5.219
4,COc1cccc(NC(=O)NCc2cnn(C)c2)c1,2.363
5,CCOc1cc(C)c(-c2cc(N)[nH]n2)cc1OCC,10.44
6,Cc1ccccc1CC1(CO)CCCN(c2ncnc3sccc23)C1 (stereo not given),79.2
7,Cc1cc(C)n(CC2CN(CC(=O)NC3CCCC3)CCO2)n1 (stereo not given),-7.412
8,O=S(=O)(NC1CCCCC12OCCO2)c1ccc2c(c1)OCCO2 (stereo not given),44.93
9,CC(Nc1cccc(COCc2ccco2)c1)C(=O)NC(N)=O (stereo not given),25.61
10,CCN(C)S(=O)(=O)N(CC)Cc1ccc2c(c1)OCO2,26.78
11,Cc1nnc(C(C)N2CCc3[nH]c4ccc(Cl)cc4c3C2)o1 (stereo not given),34.8
12,CCCc1noc(CCC(=O)N2CCCC2c2ccsc2)n1 (stereo not given),22.08
13,CSCC[C@H](NC(=O)CCn1ccc2c(Cl)cccc21)C(=O)O,15.96
14,CN1C(=O)C2(CC(=O)Nc3c2cnn3C(C)(C)C)c2ccccc21 (stereo not given),16.17
15,Cc1nc(-c2cccc(N3CCC(N4CCCC(C#N)C4)CC3)c2)cs1 (stereo not given),11.96
16,CN(C)CCN1CC(C(=O)N(C)Cc2cc3cc(F)ccc3[nH]2)CC1=O (stereo not given),29.76
17,CCc1nn(-c2cc(Oc3cccc(C)c3)nc(C)n2)c(N)c1C#N,11.01
18,NC(=O)CN1CCCCC1c1nc(N)ncc1-c1cccc(F)c1 (stereo not given),-18.13
19,CC(Oc1ccc2c(c1)OCO2)C(=O)N1CCC(c2ncc[nH]2)CC1 (stereo not given),-2.052
20,CCC(O)CNc1ccc(-c2nc(CC(C)C)no2)cn1 (stereo not given),50.96
21,O=c1oc2ccccc2n1CCN(CC1CCOC1)C1CC1 (stereo not given),23.76
22,CC(Nc1ncnc2c1CCNC2)c1ccc(C(C)(C)C)cc1 (stereo not given),24.62

row,SMILES,Percent Effect [%]
1,COCc1nc(C(=O)OCC2CCN(c3ccccc3)C2)cs1 (stereo not given),17.1
2,CCC(CO)(CO)NC(=O)C1CCC(=O)N(CCc2ccccc2)C1 (stereo not given),9.017
3,CC(NCc1cc(F)ccc1F)c1ccc(OCC(=O)NC2CC2)cc1 (stereo not given),-52.24
4,CC(C)n1cnnc1Cn1ccc2ncccc2c1=O,-16.96
5,Cn1cc(CN2CCC(c3ccncc3)CC2)cn1,9.056
6,Cc1cncc(C2CCN(Cc3ccsc3)CC2)n1,41.74
7,Cl.Fc1ccc(F)c(CN2CCC(c3cc4ncccc4cn3)CC2)c1,106.2
8,CCS(=O)(=O)N1CCCn2cnc(COc3cccnc3)c2C1.O=C(O)C(F)(F)F,13.68
9,COc1ccccc1C1Cn2c(C)cnc2CN1Cc1ccc(C)nc1 (stereo not given),-10.88
10,COc1ccc(CNC(=O)c2ccc(Br)cn2)cc1,8.291
11,Cc1nn(C)c2nc(N(CCN(C)C)C3CCCC3)sc12,19.35
12,Cc1cnc(N2CCC3(CC(=O)N(Cc4csc(C)n4)C3)C2)nc1.O=C(O)C(F)(F)F (stereo not given),10.64
13,Cc1cc(C)n(-c2nc(NCCCO)c3c4c(sc3n2)CCCC4)n1,82.78
14,COc1ccc(-n2cnc(Cl)c2CO)cc1,11.93
15,O=C(O)CC(CC(=O)N(Cc1ccsc1)C1CC1)c1cccs1 (stereo not given),15.88
16,CCNC(=O)CCc1c(C)nc2cc(O)nn2c1C,3.574
17,CN(Cc1ccc(CCC(C)(C)O)cc1)CC1(CO)CC1,3.977
18,CCc1cc(N(C)Cc2ccncn2)n2nc(C)c(C)c2n1,59.71
19,CCc1ccc(S(=O)(=O)Nc2cc(OC)c(OC)cc2C(=O)O)s1,16.65
20,CN(C(=O)Cn1nc(-c2ccccc2F)ccc1=O)C1CCS(=O)(=O)C1 (stereo not given),18.26
21,CSCC[C@H](NC(C)=O)c1nc(Cc2ccccc2)n[nH]1,-11.93

# From ChEMBL document CHEMBL3988442, “University of Dundee, Small-Polar-MMV Screening Library” (2021)
